According to PubChem BioAssay AID2320 (National Center for Advancing Translational Sciences (NCATS), 2010):
Results filed as inconclusive are left out. Unmarked numbers belong to inactive results. Active and inactive are the calls of the source. The call rests on the fitted dose curve.

Assay: A qHTS for Small Molecule Inhibitors of Shiga Toxin (Confirmatory); further: nearly all actives have a fitted effect of over 75% in size; on activity, positive = inhibition of toxin: 0% is about no effect
Conditions: Cell-based Shiga toxin protection reporter assay; series mostly up to 38.3 µM; activity, positive = inhibition of toxin: at the top concentration
Potency means the concentration at half of the fitted maximal effect.

Structure (SMILES) | Potency | activity, positive = inhibition of toxin [%]
Cc1c(C(=O)Nc2nc3ccccc3[nH]2)oc2ccc(Br)cc12 | 11.3 µM (active) | –
CC(C)(C)C1CCC(C(=O)OCC(=O)c2ccc[nH]2)CC1 (configuration not stated) | 2.52 µM (active) | –
COc1ccccc1-n1cnnc1SCC(=O)Nc1ccccc1 | 22.5 µM (active) | –
O=S(=O)(c1ccsc1)N1CC=C(c2ccccc2)CC1 | 2.83 µM (active) | –
N=c1c(S(=O)(=O)c2ccc(Cl)cc2)cc2c(=O)n3ccccc3nc2n1C1CCCCC1 | – | -11.7
NS(=O)(=O)c1ccc(CCNC(=O)c2ccc(NC3=NC4CS(=O)(=O)CC4S3)cc2)cc1 (configuration not stated) | – | 25.9
COC(=O)c1ccc(-c2ncc(-c3cccc4ccccc34)o2)cc1 | 7.11 µM (active) | –
COc1ccccc1CNC(=O)c1csc2c1CCCC2 | 10 µM (active) | –
O=C1ON=C(c2ccccc2)/C1=C/c1ccc(OS(=O)(=O)c2ccccc2)cc1 | 7.11 µM (active) | –
COc1ccccc1C(=O)CSc1nccn1C | 28.3 µM (active) | –
COc1ccccc1CN(Cc1cccnc1)S(=O)(=O)c1ccc(-n2cnnn2)c(OC)c1 | – | -24.3
COc1ccc(NC(=O)CSc2nccn2-c2cccc(OC)c2)cc1 | – | -33.2
CC(=O)Nc1ccc(N2N=C(C)C(N=Nc3ccccc3)C2=O)cc1 (configuration not stated) | 11.3 µM (active) | –
O=C(CN1CCN(c2ncc(C(F)(F)F)cc2Cl)CC1)NC(=O)NCc1ccccc1 | – | -15.7
CCCn1nnc(NC(=O)COc2ccc(C3CCCCC3)cc2)n1 | 0.0252 µM (active) | –
Cc1nn(C2CCCCC2)c(N)c1-c1ccccc1 | – | 17.1
COc1ccc(C(=O)CC(=O)C(=O)Nc2ccc(C)cc2Cl)cc1 | – | 17.8
Cc1ccc(OCC(=O)NNC(=O)CCC(=O)Nc2ccc(C)cc2C)cc1 | – | 19.3
CCOC(=O)N1CCN(S(=O)(=O)c2ccc(C(=O)NNc3nc4c(C)cc(C)cc4s3)cc2)CC1 | 0.04 µM (active) | –

Structure (SMILES) | Potency | activity, positive = inhibition of toxin [%]
CSc1nc2ccc(N3C(=O)C4CCCCC4C3=O)cc2s1 (configuration not stated) | – | 29.6
COCCCn1c(SCC(=O)OC2CCCCC2)nnc1-c1cccs1 | – | -10.4
CC(=O)c1ccccc1Oc1ncnc(N)c1[N+](=O)[O-] | – | -5.59
CC1CCC/C=C/C2CC(O)CC2C(O)/C=C/C(=O)O1 (configuration not stated) | 0.565 µM (active) | –
CCc1ccc(C(=O)c2oc3nc(C)cc(C)c3c2N)cc1 | 5.04 µM (active) | –
Cc1ccc(NC(=O)C(C)N=C2NS(=O)(=O)c3ccccc32)cc1 (configuration not stated) | 0.0005 µM (active) | –
CSCc1cc(N2CCOCC2)nc(SCc2ccc(Cl)cc2Cl)n1 | – | -1.1
O=C(NNC(=O)c1nc(Cl)ccc1Cl)c1ccc(F)cc1 | – | 23.4
Cc1cccc(C(=O)Nc2scc(CC(C)C)c2C(=O)O)c1 | – | -17.8
Cc1nn(-c2ccc(Cl)cc2)c(N)c1C(O)(CSc1nccn1C)C(F)(F)F (configuration not stated) | – | 53.7
COc1ccc(C/C(O)=C(\C#N)c2nc3ccccc3s2)cc1 | – | 6.3
Cc1ccccc1C(=O)NN1CCOCC1 | – | 15.9
O=C(CCN1C(=O)c2cccc3cccc(c23)C1=O)NC1CCS(=O)(=O)C1 (configuration not stated) | – | -2.99
CCCCOC(=O)c1ccc(N=Nc2c(C)c(C#N)c(O)[nH]c2=O)cc1 | 15.9 µM (active) | –
O=C(Nc1ccc(/C=C/c2nc3ccccc3o2)cc1)c1ccc(F)cc1 | 3.18 µM (active) | –
CCN(CC)CC(=O)Nc1ccc(-c2nc3cc(NC(=O)CN(CC)CC)ccc3o2)cc1 | – | 46.8
CC(=O)c1cccc(NC(=O)c2ccc(NC(=O)CCS(=O)(=O)c3cccs3)cc2)c1 | – | 9.11
O=C(CCS(=O)(=O)c1cccs1)Nc1ccc(C(=O)NCc2cccs2)cc1 | – | -9.28
